PubChem BioAssay (NCATS)
Results filed as inconclusive are left out. Active and inactive are the calls of the source. Unless noted, the call rests on the fitted dose curve; in most records, active means well fitted curve in the direction sought with a large enough effect; inconclusive means small, poorly fitted or top-dose-only effect, or another doubt; inactive means no such curve, though single readings can be large; an effect the other way counts as inactive or inconclusive.

How the values were obtained:
[1] = target: phosphoglycerate mutase (Leishmania major) (UniProt Q4Q090); assay: qHTS Validation Assay to Find Inhibitors of Phosphoglycerate Mutase (AID 504548); further: series mostly up to about 58 µM
Summary of the method: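 Luminescent end-point read-out via Kinase-GloPlus after a 10-minute development. Reaction: 1.25nM Leishmania major PGAM with substrate and compound, 45 minutes at room temperature in TEA buffer (pH 7.6) with MgCl2 and Tween-20.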

[2] = qHTS for Inhibitors of ATXN expression: Validation of Cytotoxic Assay (AID 588349)
Summary of the method: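 Toxicity of test compounds toward HEK293 cells is scored from cellular ATP content measured by CellTiter Glo. Cells receive titrated doses and incubate 72 hr at 37 degrees C beforehand.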

[3] = qHTS for Inhibitors of ATXN expression: Validation (AID 588378); further: series mostly up to about 57 µM; nearly all actives have a fitted effect of over 75% in size
Summary of the method: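 Validation of ATXN2 expression inhibitors uses a cell-based luciferase fusion reporter in HEK293 cells, with 24 h compound exposure and paired viability (fluorescence) and reporter (luminescence) end-point reads.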

[4] = target: Glutaminase kidney isoform, mitochondrial (Homo sapiens) (UniProt O94925); assay: qHTS for Inhibitors of Glutaminase (GLS): LOPAC Validation (AID 624146);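 further: glutamate product detected by oxidase and peroxidase coupled Amplex red fluorescence gain; series mostly up to about 46 µM; nearly all actives have a fitted effect of over 60% in size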
Summary of the method: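 Assay buffer: 45 mM KH2PO4 pH 8.2, 0.02% Tween-20. hKGA acts on L-glutamine (1 mM solution added); product glutamate is reported by an oxidase/peroxidase Amplex Red coupling, with fluorescence taken at baseline and 30 min.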

[5] = qHTS of Trypanosoma Brucei Inhibitors: LOPAC Validation (AID 624147)
Summary of the method: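 Quantitative HTS: titrated library compounds versus trypanosomal pyruvate kinase in TEA buffer (pH 7.2) containing KCl, MgCl2, BSA and Tween-20. Reactions were initiated with ADP, 130 uM final. Kinase-Glo Plus luminescence was read after 45 min at RT.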

[6] = target: Glucagon-like peptide 1 receptor (Homo sapiens) (UniProt P43220); assay: qHTS of GLP-1 Receptor Agonists: LOPAC Validation (AID 624148);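 further: higher luminescence signal means agonism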
Summary of the method: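 HEK293 cells stably co-expressing a cAMP-responsive luciferase reporter and a hypersensitive GLP-1R were plated 12 h at 37 °C and exposed to compounds for 4-6 hr at 37 °C, 5% CO2. Luminescence was read 12 min after adding detection reagent.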

[7] = qHTS of Nrf2 Activators: LOPAC Validation (AID 624149)
Summary of the method: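 Following overnight seeding in 5% FBS OPTI-MEM, AREc32_Fluc cells receive compounds for a 24 hr incubation at 37 deg C with 5% CO2. Steady-Glo is added, and after 30 min at RT luminescence is recorded.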

[8] = HTS Assay for Allosteric Antagonists of the Human D2 Dopamine Receptor: Hit Validation in HTRF (AID 624455);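 further: stable D1 dopamine receptor cell line scored for blocking the D1 response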
Summary of the method: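 Validation of hits used D1 receptor stably expressed in cells with HTRF detection of response inhibition; origin screen measured calcium flux following EC80 dopamine in a force-coupled, inducible Hek293 Trex D2 cell line.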

[9] = target: Arylsulfatase A (Homo sapiens) (UniProt P15289); assay: qHTS screen for enhancers of Arylsulfatase A (ASA1): LOPAC Validation Assay (AID 720538)
Summary of the method: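 First, ASA-I179S fibroblasts from an MLD patient adhered for 6 hrs. Next, compounds were added for 48h. Then pNCS substrate (0.5mM final) with lysis buffer reacted 14h at room temperature before NaOH stop and fluorescence measurement.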

[10] = qHTS for compounds that reverse cellular toxicity of Amyloid beta (A-beta) peptide in yeast: LOPAC Validation Assay (AID 720559)
Summary of the method: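 Activity is expressed relative to DMSO and an equimolar ferric chloride/clioquinol mix. Compounds were pinned into medium with A-beta-expressing yeast, grown 48 hr at 30 C, then read by absorbance at 600 nm.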

[11] = qHTS for Activators of Parkin Expression: LOPAC Validation Assay (NLuc Reporter) (AID 720572)
Summary of the method: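 Cells harboring the Parkin-promoter coincidence reporter were treated for 24 h at seven concentrations. NLuc output was measured sequentially after the FLuc channel and scaled between DMSO and positive control values.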

[12] = qHTS for Activators of Parkin Expression: LOPAC Validation Assay (FLuc Reporter) (AID 720573)
Summary of the method: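 A neuronal cell line harbouring FLuc and NLuc reporters behind the Parkin promoter was exposed to compounds for 24 h. Firefly luciferase signal, measured after 10 min with detection reagent, was scaled to DMSO and positive-control wells.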

[13] = target: T1, Hexokinase-4 (Homo sapiens) + Glucokinase regulatory protein (Homo sapiens) (UniProt P35557+Q14397); assay: qHTS assay for inhibitors of recombinant human GCK-GKRP interaction: Diaphorase-coupled assay (AID 743205)
Summary of the method: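 Inhibitors of the GCK–GKRP complex relieve GKRP suppression of GCK, detected through a G6PDH–diaphorase cascade reducing resazurin. Human GST-GCK and FLAG-GKRP are used at 10 nM with 5 mM glucose and 0.4 mM ATP.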

[14] = target: T1, Hexokinase-4 (Homo sapiens) + Glucokinase regulatory protein (Homo sapiens); assay: qHTS assay for inhibitors of recombinant human GCK-GKRP interaction: ADP-Glo assay (AID 743206)
Summary of the method: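 Pin-transferred compounds meet a 15 nM GST-GCK/15 nM FLAG-GKRP/2 uM S6P mix (dispense concentrations). ATP is then added to 0.4 mM final with 5 mM glucose, and the reaction runs 60 min at room temperature. ADP is quantified luminescently.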

[15] = target: T1, Hexokinase-4 (Homo sapiens) + Glucokinase regulatory protein (Homo sapiens); assay: qHTS assay for inhibitors of recombinant human GCK-GKRP interaction: HTRF assay (AID 743207)
Summary of the method: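 Steps: dispense GCK–GKRP complex (5 nM each, GST- and FLAG-tagged) with 2 uM S6P; pin in compounds; add XL665/Eu-cryptate-labelled antibodies; incubate 60 min at room temperature; read time-resolved FRET at 665 and 615 nm.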

[16] = Natriuretic polypeptide receptor (hNpr1) antagonism - Pilot counterscreen GloSensor control cell line (AID 1347045; calls by dose curve; further: series mostly up to about 38 µM)
Summary of the method: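 The SNP-driven cGMP luminescence signal (50 uM, 20 min, room temperature) was measured in GloSensor HEK293 control cells. Compounds were tested as a LOPAC titration series and preincubated for 30-50 min.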

[17] = target: Atrial natriuretic peptide receptor 1 (Homo sapiens) (UniProt P16066); assay: Natriuretic polypeptide receptor (hNpr1) antagonism - Pilot screen (AID 1347049; calls by dose curve;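 further: HEK293 cells with hNpr1 and GloSensor cGMP luciferase stimulated by 0.1 nM hNppA; agonist-evoked cGMP luminescence read 20 min after hNppA addition; series mostly up to about 58 µM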)
Summary of the method: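 Cells expressing receptor plus cGMP biosensor are seeded and incubated overnight at 37C, then loaded with GloSensor reagent (2% final) at room temperature for 2 h. Library compounds go on for 30 min. A pre-read precedes agonist (hNppA, 0.1 nM final) and a 20-min readout.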

[18] = target: Atrial natriuretic peptide receptor 2 (Homo sapiens) (UniProt P20594); assay: Natriuretic polypeptide receptor (hNpr2) antagonism - Pilot subtype selectivity assay (AID 1347050; calls by dose curve)
Summary of the method: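 Read-out: GloSensor luminescence (CCD imager), baseline vs post-stimulation. HEK293 cells expressing hNpr2; compounds pre-incubated 30-50 min at ambient temperature; hNppC 1 nM final, 20 min.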

[19] = target: T2, Tyrosine-protein phosphatase non-receptor type substrate 1 (Homo sapiens) + Leukocyte surface antigen CD47 (Homo sapiens) (UniProt P78324+Q08722); assay: CD47-SIRPalpha protein protein interaction - LANCE assay qHTS validation (AID 1347057; active means well fitted curve in the direction sought with a large enough effect in the signal ratio, with a control signal flat, not every such curve was filed as active; the % refers to the signal ratio; further: series mostly up to about 38 µM)
Summary of the method: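 Inhibition of soluble CD47/SIRPalpha ectodomain association by titrated compounds, measured as 665/615 nm time-resolved FRET ratio after sequential 30 min room-temperature incubations.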

[20] = target: T2, Tyrosine-protein phosphatase non-receptor type substrate 1 (Homo sapiens) + Leukocyte surface antigen CD47 (Homo sapiens); assay: CD47-SIRPalpha protein protein interaction - HTRF assay qHTS validation (AID 1347058; active means well fitted curve in the direction sought with a large enough effect in the signal ratio, not every such curve was filed as active; the % refers to the signal ratio; further: series mostly up to about 38 µM)
Summary of the method: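 Soluble extracellular domains (6His-CD47, Avi-tag-biotinylated SIRPalpha) in PBS pH 7.4 with 0.05% IGEPAL CA-630. Compounds were preincubated 30 min at RT with CD47 and anti-His-Eu, then SIRPalpha and SAV-XL665 were added. TR-FRET 665/615 ratio.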

[21] = target: T2, Tyrosine-protein phosphatase non-receptor type substrate 1 (Homo sapiens) + Leukocyte surface antigen CD47 (Homo sapiens); assay: CD47-SIRPalpha protein protein interaction - Alpha assay qHTS validation (AID 1347059);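 further: bead proximity luminescence from CD47 binding SIRPalpha after compound preincubation with SIRPalpha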
Summary of the method: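 In PBS (pH 7.4) with 0.05% IGEPAL CA-630, compound is preincubated with biotin-Avi-SIRPalpha ectodomain before His-CD47 ectodomain and affinity beads are added. Light-protected room-temperature incubations; AlphaScreen readout.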

[22] = target: Parathyroid hormone/parathyroid hormone-related peptide receptor (Homo sapiens) (UniProt Q03431); assay: qHTS for PTHR1 Agonists: Optimization Screen against the NCGC LOPAC library (AID 1347079);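 further: GloSensor cAMP luminescence in HEK-293 GP2 cells expressing human PTHR1 with IBMX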
Summary of the method: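 Signal increase flags agonism. GP2 cells, derived from HEK-293, express human PTHR1 and a GloSensor cAMP construct.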

[23] = tested on: Zika virus NS2B-NS3 protease (unlinked); assay: Optimization of GU AMC qHTS for Zika virus inhibitors: Unlinked NS2B-NS3 protease assay (AID 1347151); further: series mostly up to about 52 µM; nearly all actives have a fitted effect of over 80% in size
Summary of the method: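 Percent inhibition is derived from the 15-min change in AMC fluorescence, normalized against no-inhibitor and no-enzyme controls, then fitted to a 4-parameter Hill curve. Aprotinin was the intraplate control.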

[24] = target: Lysine-specific demethylase 5B (Homo sapiens) (UniProt Q9UGL1); assay: Optimization screen for KDM5B Histone Demethylases FDH coupled qHTS against the LOPAC library (AID 1347166)
Summary of the method: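 KDM5BDeltaAP (200nM final) in 50mM HEPES pH 7.5, 0.01% Tween-20 was preincubated with compound for 10 min at room temperature. A substrate mix of 12.5uM H3K4Me3, 25uM a-ketoglutarate, ascorbate, Fe2+, NAD+ and formaldehyde dehydrogenase was then added. NADH fluorescence (340/450 nm) was read initially and after 30 min.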

[25] = qHTS to identify inhibitors of the type 1 interferon - major histocompatibility complex class I in skeletal muscle: primary screen against the NCATS LOPAC collection (AID 1347405);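 further: human myoblasts with HiBiT tag on endogenous HLA-B stimulated by IFN-beta; lytic HiBiT luminescence reporting HLA-B protein level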
Summary of the method: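 IFN-beta-stimulated (4 ng/ml) HLA-B HiBiT knock-in myoblasts, compound-treated 24 hrs up to 46 uM final; signal via LgBiT complementation and furimazine luminescence.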

[26] = qHTS for inhibitors of adenylyl cyclases using a fission yeast platform: a pilot screen against the NCATS LOPAC library (AID 1347410)
Summary of the method: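 Growth medium went into the plates first, then compounds were pinned (final up to 57 µM), then CHP2027 yeast were added. Plates were incubated overnight (18 h) at 30C in the dark, and GFP was measured by laser scanning cytometry.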

[27] = target: Single-stranded DNA cytosine deaminase (Homo sapiens) (UniProt Q9GZX7); assay: Validation qHTS assay for inhibitors of Activation Induced Cytidine Deaminase (AID): AID signal (AID 1347429)
Summary of the method: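 Compounds (up to 114 uM final) are tested against AID plus UDG using DJC20/DJC23 FRET substrate. Reactions incubate 4 hr at room temperature, receive NaOH for 30 min, and are read at Ex 540/Em 590 nm.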

[28] = target: Calcium and integrin-binding protein 1 (Homo sapiens) (UniProt Q99828); assay: Validation qHTS for Identification of Calcium Integrin Binding protein 1 (CIB1) Competitor (AID 1508618)
Summary of the method: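 Displacement of FITC-alphaIIb peptide (100 nM) from CIB1-GST (1 uM) is monitored by polarization in quantitative HTS format; buffer carries 5 mM CaCl2 and 125 mM NaCl at pH 7.4, incubations are at room temperature.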

Papain (Carica papaya) = Papain (Carica papaya) (UniProt P00784); assay: Primary qHTS assay for inhibitors of the protease papain (AID 1645873);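 further: papain turnover of Z-FR-AMC read as the AMC fluorescence gain over 10 min; series mostly up to about 50 µM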
[29] = target: Metallo-beta-lactamase type 2 (Klebsiella pneumoniae) (UniProt C7C422); assay: qHTS to identify inhibitors of the New Delhi Metallo-beta-lactamase (NDM): assay validation screen against the NCATS LOPAC Collection (AID 1794843);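 further: nitrocefin turnover by NDM-1 measured as 485 nm absorbance at plateau; series mostly up to about 38 µM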
Summary of the method: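 Enzyme 2 nM final, 50 mM HEPES pH 7.0, 1 uM ZnSO4, 0.01% Tween20; cpds in DMSO, preincub w/ enzyme; + nitrocefin (50 uM stock); A485 at plateau; no-enzyme column as blank.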

[30] = target: Glutathione peroxidase 1 (Homo sapiens) (UniProt P07203); assay: Primary qHTS Assay for Inhibitors of Recombinant Selenoprotein Glutathione Peroxidase 1 (GPX1) (AID 1845191); further: nearly all actives have a fitted effect of over 65% in size
Summary of the method: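 GPX1 10 nM, GR 100 nM, GSH 1 mM, NADPH 0.5 mM, CHP 0.5 mM (final). 30-min cpd preincubation, RT. Ex340/Em450 read t=0, t=15 min.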

[31] = target: Phospholipid hydroperoxide glutathione peroxidase GPX4 (Homo sapiens) (UniProt P36969); assay: Primary qHTS Assay for Inhibitors of Recombinant Selenoprotein Glutathione Peroxidase 4 (GPX4) (AID 1845192); conditions: outcome: dose series up to 50 µM unless noted; further: nearly all actives have a fitted effect of over 65% in size
Summary of the method: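 qHTS, GR-coupled: GPX4 200 nM + cpd 30 min RT → GSH 1 mM, NADPH 0.5 mM, GR 100 nM → CHP 0.5 mM start; fluor 340/450 at t0 and t15 min; no-enzyme wells as control.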

Measured: Potency

T2 sequence (P78324 whole entry, looked up, the tested form may be a part): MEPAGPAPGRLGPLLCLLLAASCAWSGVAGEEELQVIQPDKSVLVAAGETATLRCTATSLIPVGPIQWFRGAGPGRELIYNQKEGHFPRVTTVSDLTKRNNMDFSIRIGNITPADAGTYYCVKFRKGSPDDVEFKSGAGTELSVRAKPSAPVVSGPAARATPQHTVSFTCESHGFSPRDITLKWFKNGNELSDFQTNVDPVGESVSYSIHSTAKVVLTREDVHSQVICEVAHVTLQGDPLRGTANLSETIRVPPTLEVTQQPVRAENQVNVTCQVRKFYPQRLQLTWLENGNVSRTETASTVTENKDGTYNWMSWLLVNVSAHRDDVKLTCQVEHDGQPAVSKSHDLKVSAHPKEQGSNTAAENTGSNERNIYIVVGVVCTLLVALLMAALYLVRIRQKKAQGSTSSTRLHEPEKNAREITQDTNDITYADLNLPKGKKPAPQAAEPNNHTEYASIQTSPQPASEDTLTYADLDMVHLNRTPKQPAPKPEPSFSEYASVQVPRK
T2 sequence (Q08722 whole entry, looked up, the tested form may be a part): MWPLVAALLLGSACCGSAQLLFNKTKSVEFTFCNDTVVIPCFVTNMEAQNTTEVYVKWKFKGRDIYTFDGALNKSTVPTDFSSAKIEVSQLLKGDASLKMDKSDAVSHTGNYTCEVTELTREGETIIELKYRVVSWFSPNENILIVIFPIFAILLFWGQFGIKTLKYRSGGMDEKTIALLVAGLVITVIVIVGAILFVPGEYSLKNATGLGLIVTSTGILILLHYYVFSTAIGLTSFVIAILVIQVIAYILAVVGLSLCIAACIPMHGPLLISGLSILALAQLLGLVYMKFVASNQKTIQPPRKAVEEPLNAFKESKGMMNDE
T1 sequence (P35557 whole entry, looked up): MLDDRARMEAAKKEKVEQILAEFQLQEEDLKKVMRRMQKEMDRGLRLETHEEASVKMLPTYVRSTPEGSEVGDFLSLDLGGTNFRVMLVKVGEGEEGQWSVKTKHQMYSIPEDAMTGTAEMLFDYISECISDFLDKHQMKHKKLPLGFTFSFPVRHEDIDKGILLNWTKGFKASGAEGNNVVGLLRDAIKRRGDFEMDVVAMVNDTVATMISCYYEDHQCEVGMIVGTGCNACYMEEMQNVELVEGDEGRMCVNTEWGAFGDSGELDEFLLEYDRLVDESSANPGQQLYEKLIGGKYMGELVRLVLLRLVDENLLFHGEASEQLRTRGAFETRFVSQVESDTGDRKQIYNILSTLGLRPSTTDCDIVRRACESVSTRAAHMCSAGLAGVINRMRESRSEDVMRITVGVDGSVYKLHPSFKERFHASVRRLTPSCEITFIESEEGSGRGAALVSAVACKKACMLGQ
T1 sequence (Q14397 whole entry, looked up): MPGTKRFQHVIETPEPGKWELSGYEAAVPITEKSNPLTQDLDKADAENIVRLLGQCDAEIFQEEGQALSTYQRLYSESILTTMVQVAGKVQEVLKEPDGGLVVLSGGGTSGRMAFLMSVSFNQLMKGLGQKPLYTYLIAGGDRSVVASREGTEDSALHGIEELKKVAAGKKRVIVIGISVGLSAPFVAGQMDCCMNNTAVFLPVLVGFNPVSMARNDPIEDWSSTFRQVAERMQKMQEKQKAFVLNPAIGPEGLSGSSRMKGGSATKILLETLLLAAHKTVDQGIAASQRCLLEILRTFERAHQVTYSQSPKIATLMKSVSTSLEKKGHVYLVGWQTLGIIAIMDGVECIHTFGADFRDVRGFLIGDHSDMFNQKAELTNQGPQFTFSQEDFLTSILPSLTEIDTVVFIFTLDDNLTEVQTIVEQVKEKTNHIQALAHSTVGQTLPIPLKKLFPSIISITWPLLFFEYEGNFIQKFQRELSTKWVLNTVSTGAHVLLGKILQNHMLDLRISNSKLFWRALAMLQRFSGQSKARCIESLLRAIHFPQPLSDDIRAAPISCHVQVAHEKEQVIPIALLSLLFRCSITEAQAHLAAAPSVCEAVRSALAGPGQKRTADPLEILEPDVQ
Chain of Metallo-beta-lactamase type 2 (Klebsiella pneumoniae) (C7C422 whole entry, looked up): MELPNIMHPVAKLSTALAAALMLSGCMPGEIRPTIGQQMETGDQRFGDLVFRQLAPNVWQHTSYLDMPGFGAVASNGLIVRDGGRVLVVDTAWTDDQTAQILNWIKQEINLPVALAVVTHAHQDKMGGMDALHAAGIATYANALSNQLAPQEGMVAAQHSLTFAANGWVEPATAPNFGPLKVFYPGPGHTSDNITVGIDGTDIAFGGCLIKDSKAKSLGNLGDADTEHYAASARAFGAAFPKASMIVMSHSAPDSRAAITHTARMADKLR
Chain of Phospholipid hydroperoxide glutathione peroxidase GPX4 (Homo sapiens) (P36969 whole entry, looked up): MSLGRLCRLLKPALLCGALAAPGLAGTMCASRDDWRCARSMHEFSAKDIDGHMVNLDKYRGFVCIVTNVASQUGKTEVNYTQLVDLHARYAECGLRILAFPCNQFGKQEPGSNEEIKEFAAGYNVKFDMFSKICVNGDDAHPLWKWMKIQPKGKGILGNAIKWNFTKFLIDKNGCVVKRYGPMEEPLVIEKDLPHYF
Chain of Glutaminase kidney isoform, mitochondrial (Homo sapiens) (O94925 whole entry, looked up, canonical isoform): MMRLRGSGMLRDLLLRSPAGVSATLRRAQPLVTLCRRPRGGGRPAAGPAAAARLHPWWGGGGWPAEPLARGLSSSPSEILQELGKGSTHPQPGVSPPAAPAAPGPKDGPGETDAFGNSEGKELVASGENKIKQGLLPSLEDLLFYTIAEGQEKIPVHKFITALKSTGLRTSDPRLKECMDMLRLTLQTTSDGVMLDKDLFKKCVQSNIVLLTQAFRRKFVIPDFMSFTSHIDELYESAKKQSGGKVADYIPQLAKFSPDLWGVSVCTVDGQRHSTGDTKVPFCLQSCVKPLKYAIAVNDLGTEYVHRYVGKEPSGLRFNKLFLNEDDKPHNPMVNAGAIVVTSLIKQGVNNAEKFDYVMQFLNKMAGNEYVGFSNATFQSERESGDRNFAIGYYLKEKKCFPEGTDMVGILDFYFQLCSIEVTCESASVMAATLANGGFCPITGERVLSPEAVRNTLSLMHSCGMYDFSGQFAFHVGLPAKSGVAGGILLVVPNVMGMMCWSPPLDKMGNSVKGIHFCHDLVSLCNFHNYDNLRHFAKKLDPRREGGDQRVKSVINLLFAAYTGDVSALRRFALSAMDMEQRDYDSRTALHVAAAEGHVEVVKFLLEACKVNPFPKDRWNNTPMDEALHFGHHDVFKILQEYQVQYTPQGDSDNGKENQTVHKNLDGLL
Chain of phosphoglycerate mutase (Leishmania major) (Q4Q090 1-553): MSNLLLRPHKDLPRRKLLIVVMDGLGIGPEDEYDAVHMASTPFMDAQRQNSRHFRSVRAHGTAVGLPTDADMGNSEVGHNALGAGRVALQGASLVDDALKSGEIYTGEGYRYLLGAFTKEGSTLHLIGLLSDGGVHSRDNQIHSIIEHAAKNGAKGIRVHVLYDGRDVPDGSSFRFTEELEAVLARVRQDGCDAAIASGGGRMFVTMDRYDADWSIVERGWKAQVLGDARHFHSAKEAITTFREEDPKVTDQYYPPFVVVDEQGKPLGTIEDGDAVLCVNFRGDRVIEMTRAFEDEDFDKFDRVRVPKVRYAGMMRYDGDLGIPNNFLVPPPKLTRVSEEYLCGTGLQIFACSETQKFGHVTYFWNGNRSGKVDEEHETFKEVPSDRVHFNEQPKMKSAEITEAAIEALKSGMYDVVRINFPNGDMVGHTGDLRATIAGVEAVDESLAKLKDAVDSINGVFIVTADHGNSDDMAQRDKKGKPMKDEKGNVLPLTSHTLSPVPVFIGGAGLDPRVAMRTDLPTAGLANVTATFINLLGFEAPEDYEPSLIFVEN
Chain of Glucagon-like peptide 1 receptor (Homo sapiens) (P43220 whole entry, looked up): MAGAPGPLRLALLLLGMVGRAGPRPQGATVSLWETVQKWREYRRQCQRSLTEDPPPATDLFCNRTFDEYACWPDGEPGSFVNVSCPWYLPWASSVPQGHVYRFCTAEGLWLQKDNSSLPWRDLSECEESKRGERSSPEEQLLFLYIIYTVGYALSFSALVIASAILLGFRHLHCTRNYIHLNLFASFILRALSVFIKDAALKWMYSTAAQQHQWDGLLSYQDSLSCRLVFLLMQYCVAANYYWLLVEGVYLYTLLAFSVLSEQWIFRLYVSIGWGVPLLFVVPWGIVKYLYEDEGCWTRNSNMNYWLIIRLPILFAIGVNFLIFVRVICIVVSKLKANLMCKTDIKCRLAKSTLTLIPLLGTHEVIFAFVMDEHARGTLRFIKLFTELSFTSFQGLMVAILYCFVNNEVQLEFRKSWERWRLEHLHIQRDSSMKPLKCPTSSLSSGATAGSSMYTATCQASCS
Chain of Calcium and integrin-binding protein 1 (Homo sapiens) (Q99828 whole entry, looked up): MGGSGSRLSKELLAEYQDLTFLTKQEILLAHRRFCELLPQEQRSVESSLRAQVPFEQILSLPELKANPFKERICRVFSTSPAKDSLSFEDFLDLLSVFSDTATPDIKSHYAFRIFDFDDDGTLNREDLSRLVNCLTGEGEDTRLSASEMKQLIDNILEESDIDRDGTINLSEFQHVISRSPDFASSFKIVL
Chain of Arylsulfatase A (Homo sapiens) (P15289 whole entry, looked up): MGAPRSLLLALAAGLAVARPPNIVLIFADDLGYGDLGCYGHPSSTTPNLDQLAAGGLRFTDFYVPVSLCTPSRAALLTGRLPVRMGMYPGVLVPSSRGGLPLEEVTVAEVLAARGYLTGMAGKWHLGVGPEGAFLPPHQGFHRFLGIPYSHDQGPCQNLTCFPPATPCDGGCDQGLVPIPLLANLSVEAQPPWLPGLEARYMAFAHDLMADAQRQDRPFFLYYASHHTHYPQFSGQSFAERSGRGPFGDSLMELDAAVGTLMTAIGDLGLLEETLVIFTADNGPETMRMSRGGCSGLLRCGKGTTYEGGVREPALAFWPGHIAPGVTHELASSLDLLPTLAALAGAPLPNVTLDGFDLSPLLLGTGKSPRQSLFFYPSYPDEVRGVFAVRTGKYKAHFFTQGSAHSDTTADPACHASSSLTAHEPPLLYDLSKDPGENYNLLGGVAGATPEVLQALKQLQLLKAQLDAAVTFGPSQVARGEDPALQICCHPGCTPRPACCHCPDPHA

CC[N+](CC)(CC)CC
inactive: all assays above
